# Reference: PubChem BioAssay AID1981 (Southern Research Specialized Biocontainment Screening …, 2009)
# Hit rate of the full screen: of about 2,200 compounds, about 480 (22%) were called active. The list is a sample of the results. Measured potencies and affinities stand elsewhere. Unmarked numbers belong to inactive results. The rule behind the calls is not given here.
# Assay: S. Typhimurium GFP fluorescence modified counterscreen for PhoP regulon inhibitor project dose response (AID 1981);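 note: 0% = induced DMSO wells and 100% = uninduced wells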
# Conditions: 4 h; series mostly up to 150 µM; inhibition: at the top concentration
row,Structure (SMILES),inhibition [%]
1,CCC(C)n1c(O)c(C(c2ccccn2)c2c(O)n(C(C)CC)c(=S)[nH]c2=O)c(=O)[nH]c1=S (centres undefined),-10.1
2,Cn1c(=O)c(=O)n(C)c2cc(S(=O)(=O)Nc3ccc4c(c3)OCCO4)ccc21,5.3
3,Cc1ccc(N(CC(=O)Nc2cccc(C)c2)S(=O)(=O)c2cccc3nonc23)cc1,-13.7
4,Nc1cc(N2CCCCC2)c(Cl)cc1[N+](=O)[O-],2.22
5,CCOc1ccc(-c2noc(CCCC(N)=O)n2)cc1OC,-23.5
6,CCOc1ccc(/C=C/C(=O)Nc2ccc(OC)cc2[N+](=O)[O-])cc1,-7.63
7,Nc1ccc(N(c2ccccc2)c2ccc(N)cc2)cc1,34.6
8,Cc1ccccc1C(=O)N(C)Cc1ccccc1,-6.23
9,CCC(CC)c1nnc(NC(=O)Oc2ccccc2)s1,0.33
10,CCOCc1nnc(NC(=O)COC)s1,-11.1
11,Cc1cc(C=O)c(C)n1-c1ccc(Oc2ccc([N+](=O)[O-])cn2)cc1,-14.5
12,CCCn1nnc(NC(=O)c2ccc(Br)o2)n1,-3.29
13,COc1ccccc1CNc1nc2nc(C)c(C)c(=O)n2[nH]1,7.23
14,COc1cc(CNCc2cccs2)cc(Br)c1OC,-1.87
15,c1ccc2c(CCNCc3ccc4c(c3)OCO4)c[nH]c2c1,4.11
16,COc1ccc(CCNC(=S)Nc2cccc3ccccc23)cc1,-13.8
17,Fc1ccc(CCNCc2cccc(Cl)c2)cc1,-5.69
18,Brc1cccc(CNCc2cccs2)c1,10.1
19,CCN(C(=O)COc1cc(=O)n(CC)c2ccccc12)c1cccc(Cl)c1,3.2
20,CCN(CC)S(=O)(=O)c1ccc2c(c1)nc(SCC(=O)N1CCOCC1)n2-c1ccccc1OC,1.44

row,Structure (SMILES),inhibition [%]
1,O=c1ccc2ccc(Oc3ccc([N+](=O)[O-])cc3[N+](=O)[O-])cc2o1,12.6
2,O=C(CCN1CCc2ccccc2C1)Nc1ccccc1F,-10.2
3,CCCc1nc2c(o1)CC(CC(C)SCC)CC2=O (centres undefined),-6.99
4,COc1ccc(S(=O)(=O)Nc2ccc(F)c(F)c2)cc1Cl,4.83
5,S=C(NCc1cccnc1)Nc1ccc(Cl)c(Cl)c1,8.92
6,CCc1cccc(C)c1NC(=S)NCc1cccn1C,-0.7
7,COC(=O)C1=C(CSc2nc3ccccc3o2)NC(=O)NC1c1cc(C)ccc1C (centres undefined),13.2
8,CCn1c(SCc2nc3scc(-c4ccccc4)c3c(=O)[nH]2)nnc1-c1cccs1,18.2
9,COc1ccc2c(c1)OC1=C(C(=O)CCC1)C2C1=C(O)CCCC1=O (centres undefined),7.41
10,CC(=O)Nc1cccc(-c2csc(Nc3ccccn3)n2)c1,-1
11,O=C(NNc1nc(-c2ccccc2)cs1)c1ccccc1,-3.2
12,c1ccc(CN2CCN(c3nc(-c4ccccc4)nc(-n4ccnc4)n3)CC2)cc1,-2.93
13,C#CCOc1ccc(/C=N/O)cc1Cl,-3.25
14,Cc1ccc(-c2csc(=S)n2CC(=O)OCC(=O)NCc2ccco2)cc1,-8.25
15,N#Cc1ccc(C(c2nnnn2CCc2ccccc2)N2CCCCCC2)cc1 (centres undefined),-15.7
16,Cc1ccc(S(=O)(=O)NNC(=O)c2ccc(O)cc2)cc1,1.15
17,CC1(C)SC(=S)N(NC(=O)Nc2ccccc2)C1N(O)C(=O)Nc1ccccc1 (centres undefined),7.41
18,O=C(CCN1CCCCC1)NCC1OCCc2ccccc21 (centres undefined),-20.4
19,S=C(Nc1cccc(Cl)c1)Nc1cccc2cnccc12,-24.1
20,CCc1nc2cc(Cl)c(Cl)cc2[nH]1,12

row,Structure (SMILES),inhibition [%]
1,Cc1cccc(N2CCN(CC(=O)Nc3nccs3)CC2)c1C,-2.79
2,CCCOC(=O)Oc1ccc2c(=O)c(Oc3cc(C)cc(C)c3)coc2c1,-16.2
3,COC(=O)c1ccccc1Oc1cnc2ccccc2n1,3.05
4,CCOC(=O)c1c(/N=C/c2ccc(O)cc2O)sc2c1CCC2,-1.93
5,Cc1cccc(Nc2ncccc2C(=O)NCc2cccs2)c1C,-4.09
6,Cc1ccccc1NC(=O)c1sc2nc3c(c(-c4ccco4)c2c1N)CCC3,-2.93
7,O=C(Nc1nc2cc3c(cc2s1)OCO3)C1=COCCO1,-14.7
8,N#Cc1c(NC(=O)c2cnccn2)sc2c1CCCC2,-12.6
9,COc1ccc(/C=C/C(=O)NC(=S)NNC(=O)c2cnccn2)cc1,6.18
10,COc1ccc(N2CCN(C(=O)CN(c3cccc(Br)c3)S(C)(=O)=O)CC2)cc1,0.41
11,NC(=O)CCc1c[nH]c2ccccc12,-14
12,O=C(CN1CCN(Cc2ccccc2)CC1)c1c[nH]c2ccccc12,-2.5
13,Cc1ccc2c(c1)[nH]c1c(N3CCN(Cc4ccccc4)CC3)ncnc12,-14.9
14,CCc1nc(SCC(=O)N2CCCc3ccccc32)c2oc3ccccc3c2n1,4.7
15,O=C(CCCOc1ccccc1)N1CCCc2ccccc21,6.17
16,O=C(Nc1ccc(S(=O)(=O)N2CCCC2)cc1)c1ccc(CN2CCc3ccccc3C2)cc1,2.53
17,CC1CC(C)CN(CCCNC(=O)C2CCC(=O)N2C2CCCC2)C1 (centres undefined),-16.3
18,CCc1ccc(NC(=O)c2noc3c2CCc2ccccc2-3)cc1,-5.12
19,CCSc1nnc(NC(=O)Cc2cccc(OC)c2)s1,-15.9
